System: Vero E6 infected with SARS-CoV-2
Assay: inhibition of SARS-CoV-2 cytopathic effect; higher = more antiviral protection, active = above 15
Conditions: 48 h

Measured: inhibition of SARS-CoV-2 cytopathic effect

C[N+](C)(CCOc1ccccc1)Cc1ccccc1 [bephenium-hydroxynaphthoate]
inactive: 1 nM 2.11% | 8.33 nM 0.87% | 100 nM 0.58% | 833.33 nM 0.22% | 10000 nM -0.72%

CN1CCC[C@@H]1CCSc1ccc(O)cc1
inactive: 1 nM 0.25% | 8.33 nM 0.01% | 100 nM 0.07% | 833.33 nM -1.07% | 10000 nM -3.04%

O=[N+]([O-])c1cccc2cn[nH]c12 [7-nitroindazole]
inactive: 1 nM -1.89% | 8.33 nM 1.76% | 100 nM 3.57% | 833.33 nM 4.56% | 10000 nM -1.2%

CC(C)[C@@H](CN1CC[C@@](C)(c2cccc(O)c2)[C@@H](C)C1)NC(=O)[C@H]1Cc2ccc(O)cc2CN1
inactive: 1 nM -0.76% | 8.33 nM 1.45% | 100 nM -1.62% | 833.33 nM -1.16% | 10000 nM -4.59%

COc1ccc2c(c1)C(=O)N(CCc1ccc(S(=O)(=O)NC(=O)NC3CCCCC3)cc1)C(=O)C2(C)C [gliquidone]
inactive: 1 nM -1.78% | 8.33 nM 2.65% | 100 nM 2.68% | 833.33 nM -0.14% | 10000 nM -0.29%

COc1cc(OC)cc(-c2ccc3c(-c4ccc(F)cc4)n[nH]c3n2)c1
inactive: 1 nM 12% | 8.33 nM -1.07% | 100 nM 2.95% | 833.33 nM 1.46% | 10000 nM -0.11%

CC(=O)Nc1nnc(S(N)(=O)=O)s1 [acetazolamide]
inactive: 1 nM -0.16% | 8.33 nM -1.99% | 100 nM -1.3% | 833.33 nM -2.21% | 10000 nM -1.25%

CNC[C@@H]1CC[C@@H](N)[C@@H](O[C@H]2[C@H](O)[C@@H](O[C@H]3OC[C@](C)(O)[C@H](NC)[C@H]3O)[C@H](N)C[C@@H]2N)O1 [micronomicin]
inactive: 1 nM 0.04% | 8.33 nM 1.42% | 100 nM 0.72% | 833.33 nM 3.66% | 10000 nM -0.03%

C(#Cc1nc2ncccc2nc1OCCN1CCCC1)c1ccccc1
inactive: 1 nM -1.59% | 8.33 nM -0.87% | 100 nM -1.72% | 833.33 nM 7.05%
active: 10000 nM 15.8%

NCCC(O)(P(=O)(O)O)P(=O)(O)O [pamidronate]
inactive: 1 nM -0.49% | 8.33 nM 2.17% | 100 nM -0.58% | 833.33 nM -3.14% | 10000 nM -1.25%

C#CCC(Cc1cnc2nc(N)nc(N)c2n1)c1ccc(C(=O)N[C@@H](CCC(=O)O)C(=O)O)cc1 (stereo not given in full) [pralatrexate]
inactive: 1 nM 1.9% | 8.33 nM -0.71% | 100 nM -3.9% | 833.33 nM -4.99% | 10000 nM -6.91%

Cn1c(=O)cnn(CCCCN2CCN(c3ncccn3)CC2)c1=O
inactive: 1 nM 0.44% | 8.33 nM -0.24% | 100 nM 1.14% | 833.33 nM -0.77% | 10000 nM 1.05%

CCC[C@H](NC(=O)/C(C#N)=C/c1cccc(Br)n1)c1ccccc1
inactive: 1 nM 1.89% | 8.33 nM 1.78% | 100 nM -0.09% | 833.33 nM 4.12% | 10000 nM -5.9%

OC(c1ccccc1)(c1ccccc1)C12CC[N+](CCOCc3ccccc3)(CC1)CC2 [umeclidinium]
inactive: 1 nM -0.48% | 8.33 nM 1.77% | 100 nM 0.73% | 833.33 nM 1.46% | 10000 nM 1.64%

CN(C)c1ccc(C(=C2C=CC(=[N+](C)C)C=C2)c2ccc(N(C)C)cc2)cc1 [crystal-violet]
inactive: 1 nM -0.43% | 8.33 nM 1.49% | 100 nM 0.27% | 833.33 nM -11.4% | 10000 nM -22.8%

N#Cc1c(N)nc(SCc2csc(-c3ccc(Cl)cc3)n2)c(C#N)c1-c1ccc(OCCO)cc1 [capadenoson]
inactive: 1 nM 0.18% | 8.33 nM -0.34% | 100 nM -1.11% | 833.33 nM -2.63% | 10000 nM -3.59%

C[N+]1(C)CCCC(OC(=O)C(O)(c2ccccc2)c2ccccc2)C1 (stereo not given) [mepenzolate]
inactive: 1 nM -0.21% | 8.33 nM -0.16% | 100 nM -3.53% | 833.33 nM 0.26% | 10000 nM 0.49%

CCO[C@@H]1OC(=O)C[C@@H]1NC(=O)[C@@H]1CCCN1C(=O)[C@@H](NC(=O)c1ccc(N)c(Cl)c1)C(C)(C)C
inactive: 1 nM -2.56% | 8.33 nM -1.09% | 100 nM 0.58% | 833.33 nM 0.04% | 10000 nM -2.79%

NC(=O)CN1Cc2ccccc2OC1=O [caroxazone]
inactive: 1 nM 1.09% | 8.33 nM -3.02% | 100 nM -3.19% | 833.33 nM -4.05% | 10000 nM -0.94%

Nc1n[n+]([O-])c2ccccc2[n+]1[O-] [tirapazamine]
inactive: 1 nM -0.88% | 8.33 nM 0.77% | 100 nM 2.11% | 833.33 nM 0.37% | 10000 nM 2.74%

CCCN(CCC)CCc1cccc2c1CC(=O)N2 [ropinirole]
inactive: 1 nM 0.18% | 8.33 nM -0.55% | 100 nM -1.05% | 833.33 nM 2.2% | 10000 nM -0.98%

C[C@H](NC(=O)[C@@H](O)c1cc(F)cc(F)c1)C(=O)N[C@@H]1C(=O)N(C)c2ccccc2-c2ccccc21
inactive: 1 nM -3.7% | 8.33 nM -4.79% | 100 nM -8.67% | 833.33 nM -14% | 10000 nM -7.15%

CCOc1ccc(-c2ccc(Cn3c(CC(C)(C)C(=O)O)c(SC(C)(C)C)c4cc(OCc5ccc(C)cn5)ccc43)cc2)cn1
inactive: 1 nM 1.07% | 8.33 nM 0.1% | 100 nM -0.84% | 833.33 nM -0.16% | 10000 nM -0.78%

CC(C)(C)c1cc(C=C(C#N)C#N)cc(C(C)(C)C)c1O [tyrphostin-A9]
inactive: 1 nM 1.9% | 8.33 nM 1.44% | 100 nM 4.1% | 833.33 nM 8.55% | 10000 nM 6.42%

NCc1ccc(S(N)(=O)=O)cc1 [mafenide]
inactive: 1 nM 0.46% | 8.33 nM 1.5% | 100 nM 1.54% | 833.33 nM 2.7% | 10000 nM -2.32%

CC[C@@]1([C@H]2O[C@H]([C@H]3O[C@@](O)(CO)[C@H](C)C[C@@H]3C)C[C@H]2C)CC[C@H]([C@@]2(C)CC[C@]3(C[C@H](O)[C@@H](C)[C@@H]([C@H](C)[C@H](OC)[C@@H](C)C(=O)O)O3)O2)O1
inactive: 1 nM -2.66% | 8.33 nM -0.7% | 100 nM 2.93%
active: 833.33 nM 27.6% | 10000 nM 52.5%

— the supplement of paper PMC13380429
